# Measured values published in PubChem BioAssay AID463173 (ICCB-Longwood Screening Facility, Harvard Medical School, 2010).
# Out of some 52,000 compounds screened, about 1,700 (3.3%) were called active. The entries come from a sample that favours actives as a whole. A number with no mark means an inactive call. Cut-off read from the data, not from the text of the source: active = survival mostly below about 52% (no sharp cut-off); inactive = mostly above about 56%.
# Tested on: Wild type
# Assay: growth inhibition of S. aureus wild type versus tarO mutant, primary screen, teichoic acid synthesis inhibitors, RN4220, OD600 (AID 463173)
# Conditions: S. aureus RN4220 wild type/DeltatarO growth, OD600, 18 h, active compounds read low, screened at 18.75 µg/mL (by protocol)
row,SMILES,survival
1,CCOC(=O)c1c(C)oc2nc(C)nc(N3CCN(c4ccccc4)CC3)c12,68%
2,O=C(NCc1ccccc1Cl)c1ccc(CSCc2cccc(F)c2)o1,-1% (active)
3,CCOc1ccccc1NC(=O)CSc1nc2ccccc2nc1N1CCOCC1,-11% (active)
4,CC1(N)CCS(=O)(=O)C1 (stereo not drawn),110%
5,Cc1ccc(-c2nnn3c2nc(NC2CCC(C)CC2)c2ccccc23)cc1 (stereo not drawn),4% (active)
6,O=C(CSc1nc2ccsc2c(=O)n1Cc1ccc(F)cc1)NCc1ccc(Cl)cc1,81%
7,COc1ccc(CNC(=O)C(Cc2ccccc2)NS(=O)(=O)c2ccc3c(c2)CCN3C(C)=O)cc1 (stereo not drawn),127%
8,CCc1ccc(C(=O)c2cn(CC(=O)Nc3cc(OC)ccc3OC)c3nc(C)ccc3c2=O)cc1,124%
9,Cc1ccc(Cn2cc(S(=O)(=O)c3cccc(C)c3)c(=O)c3cc(F)c(N4CCOCC4)cc32)cc1,82%
10,Cc1onc(-c2c(Cl)cccc2Cl)c1C(=O)n1c(C)nc2ccccc21,105%
11,COc1ccc(-c2noc(CN3CCN(c4ccccc4OC)CC3)n2)cc1OC,83%
12,Cc1ccc2oc(=O)n(CCNC(=O)Nc3ccc(C)c(F)c3)c2c1,108%
13,Nc1c(-c2nc(-c3ccc4c(c3)OCO4)cs2)c2ccccn2c1C(=O)c1ccccc1,86%
14,Cc1ccc(C(=O)Nc2ccc(-n3c(C)nc4ccccc4c3=O)cc2)cc1[N+](=O)[O-],121%
15,CCn1c(=O)c2cc(C(=O)N(CC(C)C)CC(C)C)sc2c2ccccc21,-1% (active)
16,CCc1nn2c(=O)c(S(=O)(=O)Nc3ccc(Br)cc3F)c(C)nc2s1,61%
17,Cc1ccc(-n2ncc3c(NCC(C)C)ncnc32)c(C)c1,10% (active)
18,Cc1ccc(CNC(=O)C2CCN(Cc3nc(-c4cccc(Br)c4)oc3C)CC2)cc1,75%
19,CCN(CC)c1ccc(C2Nc3ccccc3-c3cc(C)nn32)cc1 (stereo not drawn),-1% (active)
20,CCc1ccc(C2=C(C)C(N3CCC(C(=O)NCc4ccc(C)o4)CC3)=NS2(=O)=O)cc1,63%
21,CCn1c(C(=O)NCc2ccccc2C)cc2oc3ccccc3c21,15%
22,CCOC(=O)c1nnn(-c2nn3nnnc3c3ccccc23)c1C,101%
23,Fc1ccc(C(Nc2ccccc2Cl)c2nnc(-c3ccccc3Cl)o2)cc1 (stereo not drawn),89%
24,OCCNc1nc(-c2cccnc2)nc2ccccc12,119%

row,SMILES,survival
1,COc1ccc(/C=C(/C#N)c2nc(-c3ccc(-c4ccccc4)cc3)cs2)cc1,66%
2,O=C(CNS(=O)(=O)c1ccc(Cl)cc1)NC1CCCC1,103%
3,CC(C)Oc1ccc(CNC(=O)C2CCN(Cc3cc4ccccc4n3Cc3ccccc3)CC2)cc1,93%
4,COc1nc(-c2ccc(C)cc2)ccc1-c1noc(-c2ccccc2Br)n1,2% (active)
5,CN(C)CCNC(=O)c1ccc(-n2c(-c3ccccc3)cc3c2CCCC3)cc1,29%
6,CCCN1C(C(=O)c2ccccc2)=C(OC(=O)COc2ccccc2)c2ccccc2S1(=O)=O,72%
7,Cn1cc(S(=O)(=O)N2CCCCCC2)cc1C(=O)N1CCN(c2ccc(F)cc2)CC1,71%
8,Clc1cccc(Nc2ncnc3c2nc2n3CCCCC2)c1,-1% (active)
9,Cc1ccc(Nc2c(-c3ccccn3)nc3ccc(Br)cn23)cc1,60%
10,CC(C)(C)OC(=O)N1CCC(c2c(C(=O)N3CCN(c4ncccn4)CC3)cnn2-c2ccc(F)cc2F)CC1,1% (active)
11,CC(C)(C)OC(=O)N1CCC(c2c(C(=O)NCc3cccs3)cnn2-c2cccc(F)c2)CC1,-6% (active)
12,COC(=O)c1c(NC(=O)COc2ccc(C(C)C)cc2)sc2c1CCCC2,51%
13,Cc1ccc2c(c1)NC(=O)C(CC(=O)Nc1cc(Cl)ccc1C)O2 (stereo not drawn),77%
14,COc1ccc(OCC(=O)OCc2cc(=O)n3cc(C)sc3n2)cc1,1% (active)
15,COc1cccc(/C=C(\C#N)c2nc3ccc(C)cc3[nH]2)c1,53%
16,Cn1cc(S(=O)(=O)N2CCCCC2)cc1C(=O)N1CCN(c2ccc(F)cc2)CC1,65%
17,COc1ccc(C(=O)NCC(c2ccco2)S(=O)(=O)c2ccc(F)cc2)cc1 (stereo not drawn),74%
18,CC(C)Cc1ccc(S(=O)(=O)Nc2cc3c(cc2N2CCOCC2)n(C)c(=O)c(=O)n3C)cc1,63%
19,Cc1cc[n+](CC(=O)N2CCCCC2)cc1,116%
20,CC(C)n1nnnc1SCC(=O)OC1CCCCC1,127%
21,CC(C)(C)c1ccc(S(=O)(=O)Nc2ccc(O)c(Sc3nc4ccccc4s3)c2)cc1,3% (active)
22,Cc1oc(-c2cccc(Cl)c2)nc1CN1CCC(C(=O)NCCc2ccc(Cl)cc2)CC1,88%
23,CN(Cc1ccccc1)S(=O)(=O)c1ccc(F)c(C(=O)Nc2ccccc2C(F)(F)F)c1,-6% (active)
24,COc1ccc(-c2ccnc3c(-c4ccc(F)cc4)c(C)nn23)cc1OC,79%

row,SMILES,survival
1,CCCn1c(=O)c2sccc2n2c(CCCC(=O)N3CCN(c4ccc(OC)cc4)CC3)nnc12,99%
2,COC(=O)c1scc(-c2ccc(C)cc2)c1S(=O)(=O)N1CCN(c2ccc(OC)cc2)CC1,75%
3,C1CCC2(C1)OCC1(CO2)COC2(CCCC2)OC1,111%
4,Cc1ccc(OCCCCn2c(CCNC(=O)C(C)(C)C)nc3ccccc32)cc1,76%
5,Cc1ccc2cccc(NC(=O)c3ccc(-c4ccc(Cl)cc4Cl)o3)c2n1,69%
6,CCc1ccc(NC(=O)c2cnc3sc(N4CCCC4)nn3c2=O)cc1,85%
7,CCCN(CCC)c1nc(-c2ccccc2F)nc2ccccc12,1% (active)
8,Cc1ccc(C)c(NC(=O)Cn2c(=O)n(CC3CCCO3)c(=O)c3ccccc32)c1 (stereo not drawn),119%
9,COc1ccc(C2=C(C(C)=O)Sc3nnc(-c4ccccc4)n3N2C(C)=O)cc1,76%
10,CCCCN(CC)c1nc(-c2ccccc2F)nc2ccccc12,71%
11,COc1ccccc1N1CCN(c2nc3ccc(C)cc3n3nnnc23)CC1,133%
12,CCOC(=O)c1cc(-c2ccccc2)n(CCC(=O)NCCc2ccc(C)cc2)c1C,73%
13,O=C(Nc1ccccc1C(=O)OCc1cc(=O)n2c3c(sc2n1)CCCC3)c1cccc(Cl)c1,73%
14,COC(=O)c1c(NC(=O)CCCOc2ccc(C(C)(C)C)cc2)sc2c1CCC(C)C2 (stereo not drawn),30%
15,COc1ccc(NC(=O)CSc2nc(-c3ccc(OC)c(OC)c3)[nH]c2-c2ccc(C)cc2)cc1,139%
16,COc1ccc(Br)cc1C(=O)Nc1cccc2ccc(C)nc12,63%
17,CC(=O)N1c2ccccc2C(=O)C1N1CCN(c2cc(Cl)ccc2C)CC1 (stereo not drawn),138%
18,C=CCN1C2=NCCCN2c2ccccc21,113%
19,COc1ccc(OC)c(NC(=O)c2cc3c(=O)oc4ccccc4c3s2)c1,103%
20,COc1ccc(-c2noc(COc3cc(C)c(Br)c(C)c3)n2)cc1OC,80%
21,Cc1ccccc1CN1c2ccccc2-c2nc(SCC(=O)NCc3ccccc3)ncc2S1(=O)=O,-3% (active)
22,Cc1ccc(-c2nc3cc(C(C)C)ccc3o2)cc1NC(=O)c1cc2ccccc2o1,11% (active)
23,CCOC(=O)C(Cc1c[nH]c2ccccc12)NC(=O)COc1ccc(Cl)c(C)c1 (stereo not drawn),8% (active)
24,CCn1cc(C(=O)O)c(=O)c2cc(F)c(N3CCN(C(=O)c4ccccc4F)CC3)cc21,54%

row,SMILES,survival
1,CCCCN(C)CC(O)Cn1cc(/C=C/C(=O)c2ccc(OC)c(OC)c2)c2ccccc21 (stereo not drawn),87%
2,COc1ccc(CCC(=O)NCc2nc3cccnc3n2Cc2cccc(OC)c2)cc1,73%
3,CC1CCN(C(=O)CN(C)S(=O)(=O)c2ccc3ccccc3c2)CC1,115%
4,CC(=O)c1ccc(N2CCN(S(=O)(=O)c3ccc(-c4cc(C(F)(F)F)on4)s3)CC2)cc1,72%
5,CCOc1ccc(NC(=O)CN2C(=O)c3ccccc3Sc3ccc(C(=O)OC)cc32)cc1,81%
6,CCOc1ccc(CCNC(=O)c2csc3c2CCCCC3)cc1,81%
7,CCOC(=O)C(C)Sc1nc(-c2ccccc2Cl)cc(-c2ccccc2)c1C#N (stereo not drawn),79%
8,O=C(NCCc1nc2ccccc2n1Cc1ccccc1F)c1ccc(F)cc1,82%
9,COc1cccc(C(=O)c2sc(Nc3ccc(F)c(Cl)c3)nc2N)c1,65%
10,CCOC(=O)C1CCN(S(=O)(=O)c2ccc3c(c2)NC(=O)C(C)C(=O)N3)CC1 (stereo not drawn),114%
11,Cc1ccc(CCNC(=O)CCS(=O)(=O)c2cc3c(cc2Cl)NC(=O)CO3)cc1,91%
12,COC(=O)c1sc2cccc(F)c2c1S(=O)(=O)N1CCN(c2ccccc2OC)CC1,47%
13,Cc1ccc(CNC(=O)CCC(=O)N2Cc3ccccc3Oc3ncccc32)cc1,73%
14,Cc1ccc(NC(=O)Cn2c(=O)n(Cc3nc(-c4ccccc4)no3)c(=O)c3cc4c(cc32)OCO4)cc1F,89%
15,CC(C)OCCCNC(=O)Cc1ccc(NC(=O)N2CCCCc3ccccc32)cc1,77%
16,Cc1onc(-c2ccccc2Cl)c1C(=O)Oc1ccc(Br)cc1,4% (active)
17,COc1ccc(CNC(=O)C(=O)Nc2ccc(OC)cc2OC)cc1,80%
18,O=C1OC(c2ccccc2)=N/C1=C1\OC(=O)c2ccccc21,104%
19,COc1ccc(C(=O)c2oc3ccccc3c2NC(=O)c2cc(=O)c3ccc(C)cc3o2)cc1Cl,87%
20,O=C1S/C(=C\c2ccccc2)C(=O)N1CN1CCOCC1,125%
21,COc1ccc(-c2nnc(C3CCN(C(=O)c4ccccc4F)CC3)o2)cc1,85%
